Shown are actives, neighbours in structure and some others; about 19% of the full set was active somewhere.
TDP1 cell CPT: qHTS for Inhibitors of human tyrosyl-DNA phosphodiesterase 1 (TDP1): qHTS in cells in presence of CPT. Potency, µM (series often up to 46.2 µM), without a hit: at the highest dose activity change, negative = growth inhibition, usual class: inhibitors. AID 686979, 2013. chicken DT40 Tdp1-/-;hTDP1 cells + 20 nM CPT, ATP luminescence, 48 h. 12% of 420,000 active; also: potency is read from the fitted curve at half-maximal effect; nearly all actives have a fitted effect of over 55% in size
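Cell growth measured by CellTiter-Glo luminescence after a minimum 48 h, 37 C compound exposure with 20 nM CPT in Tdp1-knockout DT40 cells stably expressing hTDP1, seeded 400/well; qHTS titration format.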
HT1080 IDH1KD tx: qHTS for induction of synthetic lethality in tumor cells producing 2HG: qHTS for the HT-1080-IDH1KD cell line. HT-1080 IDH1 knockdown viability, ATP luminescence, 48 h. Potency, µM (highest dose often 46.1 µM), for the others: top-dose activity, negative = toxicity, hits mostly cytotoxic. 2% of 360,000 active. AID 686971, 2013;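 also: potency is read from the fitted curve at half-maximal effect; 0% = DMSO wells and -100% = cell-free medium wells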
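HT-1080-IDH1KD cells (IDH1 knocked down), 750/well in RPMI with 5% FBS, treated with compound 48 h at 37 degrees C. Viability by CellTiter-Glo luminescence, normalised to DMSO and no-cell wells; concentration-response curves classed.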
IL1B secr inh: qHTS for Inhibitors of Inflammasome Signaling: IL-1-beta AlphaLISA Primary Screen; AID 743279, 2014; activity change, % at 57.5 µM; THP-1 LPS/ATP IL-1B secretion, AlphaLISA, 16 h; active compounds read low; 4.7% of 360,000 active; in the data active = activity change below about -50%; inconclusive = mostly about -30% to -49%
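Secreted IL-1B measured by AlphaLISA bead assay after 16 h compound exposure of THP-1 cells; compounds (final up to 57.5 uM) added 1 h before LPS (250 ng/mL) and ATP (1.25 mM) stimulation; lower signal means less secretion.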
HT1080-NT tox: qHTS for induction of synthetic lethality in tumor cells producing 2HG: qHTS for the HT-1080-NT fibrosarcoma cell line; Potency, µM (top dose mostly 46.1 µM), inactives show top-dose activity, negative = less viability, most hits filed as cytotoxic; 1.6% of 360,000 active; HT-1080-NT fibrosarcoma viability, CellTiter-Glo ATP luminescence, 48 h; AID 686970, 2013;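 also: NT is the 2HG producing partner of a matched IDH1 knockdown line; potency is read from the fitted curve at half-maximal effect; 0% = DMSO-treated cells and -100% = media-only wells without cells; nearly all actives have a fitted effect of over 55% in size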
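Compounds were tested in concentration-response format on HT-1080-NT cells for 48 hours at 37 degrees C. Cell viability came from CellTiter-Glo luminescence; curves were classified by r2, response magnitude and activity.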
TDP1 cell noCPT: qHTS for Inhibitors of human tyrosyl-DNA phosphodiesterase 1 (TDP1): qHTS in cells in absence of CPT. DT40 Tdp1-/- hTDP1 cells, no CPT, ATP luminescence, 48 h. Potency, µM (doses to about 46.2 µM), for the others: at the top dose activity change, negative = growth inhibition, hits mostly inhibitors. 15% of 420,000 active; also: potency is read from the fitted curve at half-maximal effect; nearly all actives have a fitted effect of over 55% in size
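Chicken DT40 Tdp1-/- cells complemented with human TDP1, screened without camptothecin (DMSO vehicle only), 400 cells/well. Compounds pin-transferred, cells incubated at 37 °C for at least 48 hr. Growth read as ATP-dependent luminescence (CellTiter-Glo, 30 min at RT).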
Numbers without * were called inactive; u = inconclusive; x = not tested or not shown; ! = a repeat was not active; [ ] = dose if it differs, or a comment. Unless noted, calls follow the shape of the dose curve; as a rule, active = well fitted curve in the direction sought with a large enough effect; inconclusive = small, poorly fitted or top-dose-only effect, or another doubt; inactive = no such curve, though single readings can be large; an effect the other way counts as inactive or inconclusive. Unless noted, % is scaled to controls: 0 for no effect and ±100 for the full control effect.

SMILES | TDP1 cell CPT | HT1080 IDH1KD tx | IL1B secr inh | HT1080-NT tox | TDP1 cell noCPT
Cc1c(C(c2ccc(Cl)cc2Cl)c2c(O)c3ccccc3oc2=O)c(=O)n(-c2ccccc2)n1C (centres undefined) | u | 12% | -25 | -1% | u
CCOC(=O)C1(c2ccccc2)CCN(CCc2ccc(NC(=O)CCC(=O)O)cc2)CC1 | 36% | 15% | 3 | 14% | 4%
CC(C)n1c(O)c(C2c3cc(Cl)ccc3Oc3[nH]c(=O)n(C(C)C)c(=O)c32)c(=O)[nH]c1=O (centres undefined) | 2.9µM* | 2.3µM* | -99* | 5.2µM* | 2.9µM*
COC(=O)C1=C(c2ccc(OC(F)(F)F)cc2)C[C@@H]2CC[C@H]1N2C(=O)NC1Cc2ccccc2C1 | 23µM* | 0% | -23 | 0% | u
CC(C)CS(=O)(=O)C1=NN2C(=N)/C(=C\c3ccc(OC(=O)c4ccco4)cc3)C(=O)N=C2S1 | u | -6% | -8 | -6% | 15%
CC1=NCCc2c1[nH]c1cc(O)ccc21 | u | -12% | 6 | 18% | 27µM*!
CSc1ncc(CN2CCCC(C(=O)c3ccccc3SC)C2)cn1 (centres undefined) | -22% | -10% | 65 | 7% | u
CC(CC(C#N)(c1ccccc1)c1ccccc1)N(C)C (centres undefined) | u | -15% | -17 | u | u
CCOC(C[n+]1c(-c2ccccc2)cc(C)cc1-c1ccccc1)OCC | 1.6µM* | -22% | 4 | u | 0.52µM*
Cc1ccc(-n2c(/C=C/c3ccc(Br)s3)nc3ccccc3c2=O)cc1 | 23µM* | x | x | x | 21µM*
Cc1ccc(/C=N/n2c(-c3ccccc3)csc2=S)cc1 | 15µM* | x | x | x | u
CN(Cc1ccccc1)C(=C(Cl)Cl)/C(=C1/NCCN1Cc1ccc(Cl)nc1)[N+](=O)[O-] | u | 6%[9.24 µM] | u | -4% | u
Cc1ccc(S(=O)(=O)N2CCCCC2)cc1NC(=O)CN1CC=C(c2ccccc2)CC1 | 8.2µM* | 12% | u | 3% | 5.2µM*
CCCCn1nnnc1C(C1CC1)N1CCC(n2c(=O)[nH]c3ccccc32)CC1 (centres undefined) | u | 8% | -15 | -3% | u
COc1ccc(CCn2c(O)c(C=Nc3cccc(F)c3)c(=O)[nH]c2=O)cc1OC | u | 3% | 18 | 3% | -26%
O=C(O)c1ccccc1Nc1cccc(C(F)(F)F)c1 | 12µM*! | -3% | 24 | 11% | 15µM*
COc1ccc(-n2c(-c3ccccc3[N+](=O)[O-])nc3ccccc3c2=O)cc1 | 23µM* | 7% | -10 | 2% | 15µM*
CN1C(=O)CCS(=O)(=O)C1c1ccc(Cl)cc1 (centres undefined) | 9% | x | x | x | 0%
COC(=O)C1=C(c2cccc(Cl)c2)C[C@@H]2CC[C@H]1N2C(=O)NCC1CC1 | 16µM* | -2% | 22 | 14% | u
C=CCN1C(=O)/C(=C/c2ccc(N3CCOCC3)o2)C(=O)NC1=S | -10% | 9% | 15 | 12% | -23%
CC1=CC2OC3CC4OC(=O)C=CC=CC(=O)OCCC(C)C(O)C(=O)OCC2(CC1O)C4(C)C31CO1 (centres undefined) | 0.15µM* | x | -98* | 0.21µM* | 0.16µM*
Cc1cc(C(=O)Nc2ccc(S(=O)(=O)N3CCCC3)cc2)cs1 | u | u | -1 | u | u
CCCCCCCCC(=O)NCc1ccc(O)c(OC)c1 | u | -3% | -2 | -16% | u
C[C@H](CCC(=O)O)[C@H]1CC[C@H]2[C@@H]3C(=O)C[C@@H]4CC(=O)CC[C@]4(C)[C@H]3CC(=O)[C@]12C | u | 9% | -1 | 27% | -10%

Screening results (PubChem)
